Assay results taken from the supplement of paper PMC6992640.
Where a name gives a salt, the structure may show the parent alone. ± gives the standard deviation of the averaged measurements.

Assays:
Assay in all cases: cell viability (% of vehicle); higher = less cytotoxic
Conditions in all cases: 10 µM; 72 h
HCI01 = system: HCI01 (cells of a triple-negative basal-like breast cancer xenograft)
HCI03 = system: HCI03 (cells of an ER-positive luminal breast cancer xenograft)
HCI09 = system: HCI09 (cells of a triple-negative luminal androgen receptor type breast cancer xenograft)
HCI11 = system: HCI11 (cells of an ER-positive luminal breast cancer xenograft)
HCI13 = system: HCI13 (cells of an ER-positive luminal breast cancer xenograft)
HCI16 = system: HCI16 (cells of a triple-negative basal-like breast cancer xenograft)
UCD52 = system: UCD52 (cells of a triple-negative basal-like breast cancer xenograft)
WHIM2 = system: WHIM2 (cells of a triple-negative basal-like breast cancer xenograft)
WHIM30 = system: WHIM30 (cells of a triple-negative basal-like breast cancer xenograft)
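Also: PDX cells carrying CMV promoter-driven luciferase, viability read as total photon flux per second by IVIS imaging following D-luciferin, vehicle control 0.1% DMSO.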

Structure (SMILES)	cell viability (HCI01)	cell viability (HCI03)	cell viability (HCI09)	cell viability (HCI11)	cell viability (HCI13)	cell viability (HCI16)	cell viability (UCD52)	cell viability (WHIM2)	cell viability (WHIM30)
CC12CC3CC(C)(C1)CC(N)(C3)C2.Cl [Memantine hydrochloride]	88.8 ± 14	146	104 ± 13	99.3	116 ± 3.6	98.2	92.37 ± 0.13	88.1 ± 15	156 ± 21
CC(OC1OCCN(Cc2nc(=O)[nH][nH]2)C1c1ccc(F)cc1)c1cc(C(F)(F)F)cc(C(F)(F)F)c1 (stereo unspecified) [Aprepitant]	81 ± 48	91.5	77.5 ± 16	86.9	35.8 ± 4.5	66.1	75.3 ± 3.8	100 ± 11	83.6 ± 3.1
Cc1ccc(C(=O)C(C)CN2CCCCC2)cc1.Cl (stereo unspecified) [Tolperisone HCl]	118 ± 20	118	101 ± 3.6	92.5	47.8 ± 8.8	109	92.3 ± 8.6	130 ± 6.4	110 ± 3.9
CCN(CC)CCOCCOC(=O)C(CC)(CC)c1ccccc1.O=C(O)CC(O)(CC(=O)O)C(=O)O [Oxeladin Citrate]	111.1 ± 1.1	92.7	143 ± 73	99.4	98.7 ± 22	122	84.9 ± 4.5	82.4 ± 24	119 ± 21
CC(=O)C1CCC2C3CC=C4CC(O)CCC4(C)C3CCC12C (stereo unspecified) [Pregnenolone]	141 ± 20	126	76 ± 7	84.5	175 ± 44	111	75.4 ± 2.4	99 ± 3.8	116 ± 19
COC(=O)C=CC(=O)OC [Dimethyl Fumarate]	126 ± 22	129	104 ± 5.7	95.4	70.4 ± 15	113	94.6 ± 3.6	134 ± 30	128 ± 18
OC[C@@H](O)[C@@H](O)[C@H](O)[C@H](O)CO [D-Mannitol]	74.7 ± 26	95.7	93.1 ± 16	83.2	88.7 ± 6.7	114	74 ± 2.5	97.5 ± 16	115 ± 6.2
NC(=O)CC[C@H](N)C(=O)O [L-Glutamine]	85.6 ± 8.7	92.8	92.2 ± 25	87.4	101.1 ± 0.78	97.3	82.9 ± 3.6	104 ± 3.9	70.6 ± 7.1
CC12CCC3c4ccc(O)cc4CCC3C1CCC2OC(=O)CCC1CCCC1 (stereo unspecified) [Estradiol Cypionate]	168 ± 2.2	101	96.6 ± 4.5	93.1	180 ± 16	147	92 ± 6.5	110 ± 10	130 ± 12
CC(C[N+](C)(C)C)OC(N)=O.[Cl-] (stereo unspecified) [Bethanechol chloride]	86.3 ± 5.2	88	90.8 ± 12	82.5	104 ± 14	101	100 ± 5.9	105 ± 6.2	79.4 ± 1.9
Br.Br.Br.Br.Br.Cc1cc(N2CCN(C3CNC(C(=O)N4CCSC4)C3)CC2)n(-c2ccccc2)n1.Cc1cc(N2CCN(C3CNC(C(=O)N4CCSC4)C3)CC2)n(-c2ccccc2)n1 (stereo unspecified) [Teneligliptin hydrobromide]	111 ± 3.1	95.2	82.5 ± 13	71.5	79.96 ± 0.58	88.2	82 ± 1.3	99 ± 20	88.4 ± 3.9
Nc1nc(=O)c2ncn(COCCO)c2[nH]1 [Acyclovir]	103 ± 7.2	107	55.9 ± 49	113	154 ± 13	87.8	91.1 ± 11	96 ± 2.8	108 ± 19
CN(C)CCCN1c2ccccc2CCc2ccc(Cl)cc21.Cl [Clomipramine HCl]	102 ± 22	108	74.2 ± 2.6	69.7	88.4 ± 10	88.4	61.1 ± 1.7	58 ± 1.1	94.4 ± 13
CC(C)(C)c1cc(NC(=O)Nc2ccc(-c3cn4c(n3)sc3cc(OCCN5CCOCC5)ccc34)cc2)no1 [Quizartinib (AC220)]	168 ± 27	112	81.5 ± 1.3	111	94 ± 17	127	146 ± 29	74.2 ± 3.8	193 ± 34
CC(Cc1ccc(O)c(O)c1)(NN)C(=O)O (stereo unspecified) [Carbidopa]	116 ± 20	122	121 ± 20	79.8	119 ± 14	149	124 ± 9.1	81.6 ± 11	126 ± 6.2
O=c1[nH]c(=O)n(C2CC(O)C(CO)O2)cc1F (stereo unspecified) [Floxuridine]	122 ± 5.9	103	103 ± 20	131	84.4 ± 5.7	161	167 ± 12	105 ± 13	149 ± 34
CC(C(=O)O)c1ccc2c(c1)CC(=O)c1ccccc1S2 (stereo unspecified) [Zaltoprofen]	124 ± 32	120	95.5 ± 26	103	134 ± 6.7	112	77.9 ± 11	98 ± 13	82.8 ± 5.6
CN(CC=CC#CC(C)(C)C)Cc1cccc2ccccc12.Cl [Terbinafine HCl]	93.6 ± 30	99	86.02 ± 0.12	81.6	73 ± 1.7	123	70.5 ± 7.4	62.8 ± 10	91.1 ± 1.7
CCC(Nc1ncnc2nc[nH]c12)c1nc2cccc(F)c2c(=O)n1-c1ccccc1 (stereo unspecified) [CAL-101 (Idelalisib, GS-1101)]	91.6 ± 8.4	80.7	88.2 ± 19	76.8	51.9 ± 3.4	68.1	68.3 ± 3	62.8 ± 2.9	121.9 ± 0.48
